aDG glyco up: activators of alpha-DG glycosylation, primary screen, uHTS, Pro5-aDG cells, AlphaScreen | alpha-DG glycosylation AlphaScreen (IIH6); 0% Pro5, 100% B10-LARGE cell signal | hit rate 0.22% among 360,000 | activation, % at 10 µM;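 active = activation of at least 8% versus controls, or a plate z-score of at least 8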;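 also: Pro5 are CHO cells carrying HIG-tagged alpha-DG that lacks glycosylation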
MPTP inh: mitochondrial permeability transition pore inhibitors, primary screen, biochemical, isolated mouse mitochondria, absorbance. Ca2+ swelling absorbance, 30 min. inhibition, % at 10 µM. hit rate 1.4% among 360,000. AID 602449, 2012;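 active = inhibition of 50% or more, scaled per plate between neutral and stimulator controls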;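 also: 0% = DMSO wells given calcium and 100% = 1 mM EGTA wells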
TAG inh: inhibitors of triacylglycerol accumulation, primary screen, cell-based, uHTS, fluorescence, H9c2; H9c2 cells, Nile Red lipid (TAG) fluorescence; cells loaded with 200 µM oleic acid; inhibition, % at 12.5 µM; hit rate 0.66% among 230,000; AID 651582, 2012;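 active = pattern-corrected inhibition of lipid staining of at least 50% with the nuclear-stain viability signal not falling by more than 50%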;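 also: 0% = DMSO wells and 100% = triacsin C control wells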
NadD inh: inhibitors of S. aureus NadD, primary screen, biochemical, colorimetric, uHTS | Nicotinate-nucleotide adenylyltransferase NadD (Staphylococcus aureus N315) | purified NadD enzyme, colorimetric absorbance read-out | inhibition, % at 20 µM | hit rate 0.78% among 360,000 | AID 602399, 2012; in the data active = inhibition above about 26%
NadD inh conf: inhibitors of S. aureus NadD, confirmation, biochemical, colorimetric, single concentration | shares compounds with NadD inh | purified S. aureus NadD, colorimetric enzyme assay | inhibition, % at 20 µM | hit rate 13% among 2,000; in the data active = inhibition mostly above about 42%, no sharp cut-off; inactive = mostly below about 42%
Starred values were filed as active, the others as inactive; / = no result given. Compounds with a hit are over-represented: about 2.7% of the library has one in this group of screens.

SMILES	aDG glyco up	MPTP inh	TAG inh	NadD inh	NadD inh conf
CN1C[C@@H]2[C@@H]3C(=O)N(Cc4ccccc4)C(=O)[C@@H]3[C@](Cc3ccccc3)(C1=O)N2C(=O)c1ccc(F)cc1	0.4	-1.7	-8.7	-3.2	/
Cc1cc(C(=O)N/N=C/c2cc(Br)cc(Br)c2OC(=O)c2cccc(F)c2)n[nH]1	-0.2	0.0	17.9	31.9*	12.6
COP(=O)(CC(=O)c1ccccc1)CC(=O)c1ccccc1	-0.1	0.6	2.7	-1.4	/
CCCCN1C(=O)Cc2c1nc(N)c1c(N)nc(N(CCC)CCC)c(C#N)c21	-0.3	1.5	6.4	14.2	/
O=C(Nc1ccc(Cl)cc1)c1nc[nH]c1C(=O)NCCCCNC(=O)c1[nH]cnc1C(=O)Nc1ccc(Cl)cc1	-0.3	0.0	110.4*	30.0*	5.8
O=C(O)c1ccc(/C=N/NC(=O)c2cc3c(ccc4ccccc43)o2)cc1	-0.2	0.0	/	7.4	/
COc1cc(C(=O)Nc2nc(-c3cc(C)ccc3C)c(C)s2)ccc1OCC(=O)Nc1ccc(F)cc1	0.0	0.2	/	32.8*	17.9
CCOC(=O)c1cc(-c2ccc(N3C(c4ccsc4)=Cc4ccccc4C3CC(C)=O)cc2)cc([N+](=O)[O-])c1 (configuration not stated)	-0.6	0.2	/	31.6*	-0.1
Cn1cnnc1Sc1cc(N2CCN(S(=O)(=O)c3ccc(Cl)c(Cl)c3)CC2)ccc1[N+](=O)[O-]	1.9	-3.5	31.2	42.1*	10.4
COc1cc(OC)cc(-c2c(C#Cc3ccsc3)c3cc(-c4cccc5[nH]cc(C=O)c45)ccc3n2C)c1	-0.5	-1.0	/	45.8*	29.0
Cc1cc([N+](=O)[O-])ccc1-c1ccc(/C=N/NC(=O)c2ccc(Br)o2)o1	-0.1	-0.1	3.1	30.8*	9.2
Cc1ccc(-c2cc(-c3ccc(Cl)cc3)c(C#N)c(N)n2)o1	0.9	-3.2	/	58.6*	70.8*
CCOC(=O)c1ccccc1NC(=O)c1ccc2c(SCC(=O)O)c3c(nc2c1)CCCC3	-0.3	-1.2	/	30.4*	61.6*
Cc1ccc(S(=O)(=O)N2[C@@H](c3ccc(C(C)(C)C)cc3)C(C(=O)O)=CC[C@H]2c2ccc(C(C)C)cc2)cc1	0.0	1.1	1.2	51.2*	33.0
CCOc1ccc(S(=O)(=O)N2CN(c3cccc(C(C)=O)c3)c3nc4ccccc4nc32)cc1	-0.3	1.3	24.6	29.7*	7.5
CC(C)C[C@H]1CN([C@@H](Cc2ccccc2)CN2CCC[C@H]2CN2C(=O)C(=O)NC[C@@H]2Cc2ccc(O)cc2)C(=O)C(=O)N1CC1CCCCCC1	-0.3	-5.0	/	36.4*	38.2
O=C(NCc1ccco1)c1cccc2c1C(=O)c1ccc(/C=C/c3ccccc3)cc1S2(=O)=O	0.9	-1.2	-13.8	48.5*	45.9*
O=C(O)CCC(=O)Nc1nnc(C(F)(F)F)s1	0.0	-0.1	2.4	-2.6	/
C#CCn1c(=NC(=O)c2sc3ccccc3c2Cl)sc2cc(S(N)(=O)=O)ccc21	-0.4	0.8	/	39.0*	-7.3
CC1CC(C)(C)CC2(C1)NC(=O)N(CC(=O)Nc1cc(C(F)(F)F)ccc1N1CCCCC1)C2=O (configuration not stated)	0.3	-2.0	-21.9	41.8*	0.1
Cc1nc2ccc(NC(=O)c3ccc(Cl)c(NC(=O)c4cccs4)c3)cc2s1	0.5	0.2	15.2	28.1*	14.2
Cc1ccc(NC(=O)CN(C)C(=O)c2cccc(-n3cccc3)c2)cc1	-0.1	0.1	-7.0	-1.0	/
Cc1ccc(-c2cc(-c3ccc4c(c3)OCO4)c(C#N)c(N)n2)o1	0.6	-1.1	33.6	39.3*	32.7
Cc1cc(C(=O)CSc2nnc(-c3ccco3)o2)c(C)n1-c1ccc2c(c1)OCCO2	0.2	25.5	/	28.7	/
O=[N+]([O-])c1cc(C(F)(F)F)cc([N+](=O)[O-])c1NCCN1CCNCC1	1.6	0.3	/	-9.7	/
SMILES	aDG glyco up	MPTP inh	TAG inh	NadD inh	NadD inh conf
O=C(Nc1ccc(NC(=O)c2cccc([N+](=O)[O-])c2)cc1)c1cccc([N+](=O)[O-])c1	0.0	2.0	12.2	-1.2	/
Cc1ccc(-n2nnnc2-c2cnc3ccc(Cl)cc3c2-c2ccccc2)cc1	0.0	1.2	11.0	13.8	/
O=C(c1ccccc1)c1coc2c1C(=O)c1ccccc1C2=O	4.8	-2.9	1.9	-4.8	/
O=C(O)c1cc2ccccc2c(N=Nc2cccnc2)c1O	0.6	1.4	/	9.6	/
Cc1cccnc1CNC(=O)C1(C)CCCN1CC(C)C (configuration not stated)	-0.2	-0.7	-4.4	3.7	/
Oc1ccc(C[C@H]2CN([C@@H](Cc3ccccc3)CN3CCCC3CN3C(=S)NC[C@@H]3Cc3ccccc3)C(=S)N2CC2CCCCC2)cc1 (some centres not stated)	0.2	2.5	/	42.6*	4.2
CCOC(=O)/C=c1\s/c(=C\c2ccc3cc(OC)ccc3c2)c(=O)n1CC(=O)NCc1ccc2c(c1)OCO2	-0.1	1.8	3.6	32.6*	-3.3
COc1ccc(/C=C/C(=O)c2cc(F)ccc2OC(=O)c2ccc(OC)c(OC)c2)cc1OC	-0.7	2.0	17.3	-10.9	/
CCOC(=O)C1=CCC(c2ccc(CC)cc2)N(S(=O)(=O)c2ccc(C)cc2)C1 (configuration not stated)	0.0	3.0	/	8.8	/
Oc1ccc(C[C@H]2CN([C@@H](Cc3ccc(O)cc3)CN3CCC[C@@H]3CN3C(=S)NC[C@@H]3Cc3ccccc3)C(=S)N2CC2CCCCCC2)cc1	1.4	1.0	/	47.0*	27.4
CC(C)(C)OC(=O)C[C@H]1C/C=C\C[C@@H](CC(=O)N(CCO)Cc2ccccc2)C(=O)N[C@H](Cc2ccccc2)COC1=O	-0.4	0.0	-4.0	0.7	/
O=C(CCCCCCC(=O)NCc1ccccc1)NCc1ccccc1	0.1	0.6	2.1	-5.6	/
O=C(Nc1cc(S(=O)(=O)N2CCOCC2)ccc1O)c1ccc(S(=O)(=O)N2CCCCC2)cc1	-0.1	-1.0	1.8	3.6	/
Cc1sc(NC(=O)c2sc3nc4c(C)cccc4cc3c2N)c(C#N)c1C	0.4	29.7	29.1	61.7*	7.2
O=c1cc(-c2ccc(O)c(-c3c(O)cc(O)c4c(=O)cc(-c5ccc(O)cc5)oc34)c2)oc2cc(O)cc(O)c12	-0.4	14.1	-5.5	77.3*	66.1*
CCCCn1c(N)c(N(Cc2ccccc2OC)C(=O)c2cc(CC)c(C)s2)c(=O)[nH]c1=O	0.1	0.4	-9.1	7.4	/
COc1ccc(N2N=NN(C(C)C)C2=C(Cl)c2nnnn2-c2ccc(OC)cc2)cc1	2.0	-1.5	4.4	3.3	/
Cc1cc(-c2cc(-c3ccc(Cl)cc3)nc(N)c2C#N)co1	0.6	0.5	4.9	84.2*	40.9
Cc1cccc2c(C(=O)N3CCCCC3)cc(-c3ccccc3)nc12	0.2	1.0	/	-0.4	/
CCOC(=O)c1c(-c2ccccc2)csc1NC(=O)/C(C#N)=C/c1ccc(O)c(OC)c1	-0.1	12.4	/	44.5*	16.1

Source: PubChem BioAssay (Sanford-Burnham Center for Chemical Genomics)
